The text below walks through data of ChEMBL document CHEMBL4513216, “Probing the Open Global Health Chemical Diversity Library for Multistage-Active Starting Points for Next-Generation Antimalarials” (ACS Infect Dis, 2020).

The campaign covered roughly 69,000 compounds. About 8,600 (12%) showed an effect of 50% or more. Only a selection was taken, and strong results are over-represented in it overall.

The assay relates to Plasmodium berghei. Nature of the assay: Screen against P. berghei liver stage (PbLuc), transformed with Luciferase, at 10uM. As to conditions: tested at 10 uM. It is filed as functional, HepG2.
Take `CN1CCOCC2(CCCN(C(=O)c3cnccn3)C2)C1` (stereo not given): the INHIBITION is recorded as 18.3%.
On to `c1ccc(C2CN(C3CC3)CC3(CCN(Cc4ncc[nH]4)CC3)C2)cc1` (stereo not given), for which the INHIBITION is on record as 53.3%.
On to `CN1CCOC[C@H]1c1nc(-c2ccccc2)c[nH]1`, for which the INHIBITION is recorded as -23.1%.
Regarding `O=C(Nc1ccccc1)C1=NOC2(CCCN(C(=O)C3CCCC3)C2)C1` (stereo not given), the INHIBITION is on record as -31%.
The same measure for `Cc1ccc(Sc2nccn(C)c2=O)cc1`: -53.1%; for `NC(=O)N1CCCC(C(=O)Nc2cccc(Cl)c2)C1` (stereo not given): 37.5%.
As to `COCC(=O)N1CCC(c2noc3nc(C)cc(C(F)(F)F)c23)CC1`, the INHIBITION came to 15.4%.
In the case of `COc1ccc(S(=O)(=O)C(F)(F)F)cc1NC(=O)CSC` it was 63.7%.
In the case of `COc1cc(-c2nc3c([nH]2)CCCNC3=O)ccc1OC(C)C` it was -125%; in that of `COc1ccc(CNc2ncnc3c2NC(=O)CN3)cc1`, 45.8%.
Consider `O=C1CN(c2ccc(CNC(=O)NCCO)cc2)CCN1`, for which the INHIBITION is 52.5%.
For the molecule `CCOc1cccc(C2CC(=O)NCc3nc(N4CCCC4)sc32)c1` (stereo not given), the INHIBITION is listed as 56.5%.
Consider `COCCNC(=O)c1cc(C(C)C)nc(N2CCCCC2)n1`, for which the INHIBITION is recorded as 52.4%.
As to `Cc1ccc(O)c(CNC2CCc3nc(C(C)C)nn3C2)n1` (stereo not given), the INHIBITION is recorded as 15.8%.
The same measure for `CN(C)C(=O)CN1C[C@H]2CC[C@@H](C1)N(Cc1ccc3nsnc3c1)C2`: 33.8%; for `COCC(=O)NCc1cc(=O)n2c(n1)CN(Cc1ccncc1)CCC2`: 22.2%; for `O=C1CSC(c2ccsc2)c2c(n(C3CCOCC3)[nH]c2=O)N1` (stereo not given): 67.1%.
On to `CC(C)c1cc(CN(C)C(=O)C(C)N2CCc3ccccc3C2)no1` (stereo not given), for which the INHIBITION is 63.1%.
In the case of `Cn1cnnc1C1CCCN(C(=O)NCc2cc[nH]n2)C1` (stereo not given) it was 50.4%.
The same measure for `CN1CC[C@]2(CN(C(=O)[C@H]3CCCO3)C[C@H]2c2ccccc2)C1=O`: 4.02%; for `Cc1nc(C)n(CC2CCCN(CC(=O)Nc3ccncc3)C2)n1` (stereo not given): -0.15%.
Regarding `CN(Cc1cnn(C)c1)C(=O)NCC1CCS(=O)(=O)C1` (stereo not given), the INHIBITION came out at -22.3%.
In the case of `Cc1cc(=O)[nH]c(-n2nc(C)c(CCC(=O)NCc3ccco3)c2C)n1` it was 6.09%; in that of `N#CC1CCCN(c2ncnc3c2CCN(Cc2ccccc2)CC3)C1` (stereo not given), 67.8%.
In the case of `O=C(NC1COC2(CCN(Cc3ccccn3)CC2)C1)c1ccccn1` (stereo not given) it was -8.69%; in that of `Cc1csc(CNc2cnc3c(c2)c(C)nn3C)n1`, 16%.
Consider `CC(C)CS(=O)(=O)CC(=O)NC1CCCCNC1=O` (stereo not given), for which the INHIBITION is on record as -79.1%.
The same measure for `Cc1ccsc1CN(CCCN(C)C)Cc1ccccn1`: 2.6%.
The same measure for `COc1cccc(-c2cc(C3=NC(=CN4CCN(C)CC4)NO3)[nH]n2)c1`: 33.1%; for `c1cnnc(N2CCCC(NCc3nc(-c4ccco4)no3)C2)c1` (stereo not given): 55.5%; for `Cc1nn(C)c(N(C)C)c1CNCc1cccnc1OC(C)C`: 19.6%.
On to `COc1cc2nc(C)n(CC(=O)NCC(C)C)c(=O)c2cc1OC`, for which the INHIBITION worked out at 21.5%.
As to `CC(=O)N1CCC2(CC1)C(=O)N(c1ccc(C)nc1)CCN2CC(C)C`, the INHIBITION is listed as 60%.
With `COCc1ccccc1CNc1nnc(C)c(C)c1C#N`, the INHIBITION was 22.9%.
The same measure for `Cc1c[nH]c(CN2CCOC(c3ccc(Cl)cc3)C2)c(C)c1=O` (stereo not given): 79.3%; for `O=C1CC2(CCN(CC3CCOC3)CC2)c2ccccc2N1CC1CC1` (stereo not given): 9.97%; for `COCCn1cnnc1CN(C)c1nc(N)nc2c1CCCC2`: 23.3%.
In the case of `c1cc(CNCC2OCCc3cn(CC4CC4)nc32)cs1` (stereo not given) it was 20.9%.
The same measure for `COc1ccc(CN(C)[C@@H]2CN(C(=O)c3ccnn3C)C[C@H]2O)cc1`: -55%; for `COc1cc(N2C[C@@H]3COC[C@]3(COc3ncccc3F)C2)ncn1`: 73%; for `Cc1ccc(CNCc2cccc3cccnc23)c(OC2CCOC2)c1` (stereo not given): -62.1%.
`O=C(N1CCCCC1)N1CCCC1c1nnc2n1CCNC2` (stereo not given): the INHIBITION was 36.6%.
In the case of `CCCn1nnc2c(sc3nc(N4CCOCC4)c4c(c32)CCC4)c1=O` it was 80.6%; in that of `O=C(C1CCOCC1)N1CCCC1c1cncc(CN2CCCC2)n1` (stereo not given), 41.5%.
In the case of `CCOc1cccc(C(=O)N2C[C@@H]3CC[C@H]2CN(C(=O)C2CCC2)C3)c1`, the INHIBITION is recorded as 27.6%.
The same measure for `CC(C)Cc1cc(C(=O)NCC2CCCN(Cc3ccco3)C2)on1` (stereo not given): -63.8%; for `Cc1oc(-c2nc(C#N)c(NC(C)(C)C)o2)cc1S(=O)(=O)N1CCCC1`: 40.1%; for `CN(C)CCOCC1CN(Cc2ccc(F)cc2)Cc2nnn(C)c21` (stereo not given): 33.2%.
In the case of `Cn1ccnc1C(=O)N1CCC2(CCN2Cc2ccc(F)cc2)C1` (stereo not given) it was 25.8%; in that of `Cc1ccc(F)cc1-n1c(CN(C)S(C)(=O)=O)n[nH]c1=O`, 49.4%; in that of `COc1cc(OC)cc(C2(O)CCN(Cc3nc(C)c(C)o3)CC2)c1`, 22.2%.
In the case of `C[S+]([O-])c1cccc(NC(=O)N[C@H](CCO)c2ccccc2)c1` (stereo not given in full) it was 11.5%; in that of `COc1ccc(OC)c(CN(Cc2ccco2)Cc2[nH]cnc2C)c1`, 26.1%; in that of `CCN(Cc1ccc2c(c1)OCCO2)C(=O)NCCc1cnn(C)c1`, 8.15%.
Take `O=C(NCC1CCCO1)c1ccc(S(=O)(=O)NCCc2cn[nH]c2)cc1` (stereo not given): the INHIBITION came to -17.5%.
The same measure for `CN(CCCOc1ccccc1Cl)C(=O)CN1C[C@H]2CC[C@@H](CC1=O)N2`: 17%; for `CC(C)c1nc(CN2CCCN(Cc3nnc(C4CC4)o3)CC2)no1`: -33.5%; for `CC(C)(C)c1cnc(CN2CCC(NC(=O)CC3CCCC3)CC2)o1`: 28.7%.
In the case of `Cc1cc(CCC(=O)O)nc(C2CCCN2c2ccnc(C)n2)n1` (stereo not given) it was 50.8%; in that of `CCn1ccnc1CN1CCCC1c1c(C)nn(C)c1OC` (stereo not given), 65.4%; in that of `N#CCCN(Cc1ccccn1)C(=O)c1cccc(CN2CCCC2)c1`, 61.8%.
The same measure for `Cc1ccc(C(=O)N(C)Cc2ccc3c(c2)OCCO3)c(=O)[nH]1`: -11.6%.
Take `CSc1ccc(C(=O)N2CC(=O)N(Cc3ccccc3)CC(O)C2)cc1` (stereo not given): the INHIBITION is reported as -42.1%.
In the case of `Cc1cccc(CNC(=O)c2cccnc2N)c1` it was 44.1%.
In the case of `CCOc1ncccc1Cn1cc2[nH]cccc-2c1=O` it was 18%; in that of `CC(C)N(CC(=O)Nc1cccc(C(=O)N(C)C)c1)C1CC1`, -0.614%; in that of `CCCN1CCC(CC(=O)N(C)C(C)c2cncs2)CC1` (stereo not given), 6.33%.
The same measure for `Cc1cccc2c1ccn2CC(=O)O`: 35%.
Take `O=C(NCc1cccnc1-n1cncn1)c1cncc(Br)c1`: the INHIBITION is on record as 43.8%.
For the molecule `CN(Cc1cccc(O)c1)Cc1cnn(C)c1`, the INHIBITION is 10%.
The same measure for `O=S(=O)(Cc1ccc(Br)cc1)NCCO`: 28.5%; for `O=S(=O)(Cc1ccccc1)NCc1nnc2n1CCC2`: -12.4%.
The same measure for `O=C(C1CCOCC1)N1C[C@@H]2CC[C@H]1CN(C1Cc3ccccc3C1)C2`: -59.3%.
In the case of `Cc1ccc(C)c(CC(=O)NC2CCS(=O)(=O)CC2)c1` it was 41.5%; in that of `CNC(=O)C(C)S(=O)(=O)Cc1csc(-c2cccs2)n1` (stereo not given), 30.1%; in that of `O=C(O)c1cn(CC2CCCN(c3nccc4occc34)C2)nn1` (stereo not given), -2.48%.
Regarding `CCS(=O)(=O)N1CCc2ncnc(C)c2CC1`, the INHIBITION was determined as 42.3%.
The same measure for `O=c1cc(Cn2cncn2)nc2n1CCCN(CCN1CCCC1)C2`: 16.6%.
In the case of `O=C(Cn1nc(-c2ccc(F)cc2)oc1=O)NCC1CCCO1` (stereo not given) it was -36.1%.
The same measure for `CNC(=O)c1nc(CC(=O)Nc2ccc3cc[nH]c3c2)no1`: 30.5%.
Take `O=C(Nc1cccnc1)NC1CCN(c2ccccc2OC(F)F)C1` (stereo not given): the INHIBITION is recorded as 56.6%.
The same measure for `c1ccc(-c2nnc3sc(CCN4CCCCCC4)nn23)cc1`: 30.8%.
For `Cc1ccccc1CS(=O)(=O)c1nnc(C(C)NC(=O)OC(C)(C)C)o1` (stereo not given), the INHIBITION stood at 46.6%.
In the case of `Cc1ccc(CCCC(=O)N2CCC(CS(N)(=O)=O)CC2)s1` it was -0.554%.
In the case of `Cc1cc(CN2CCC(CNS(=O)(=O)c3ccc(Br)s3)CC2)c(C)o1` it was 79%; in that of `CN(C)C(=O)COCc1nnc2n1CCN(Cc1ccoc1)C2`, 45.8%; in that of `CC1COCCN1C(=O)COc1ccc(Oc2ccccn2)cc1` (stereo not given), 8.99%.
The same measure for `CCc1nc(CCNC(=O)Nc2ccc(C(=O)NC)cc2C)cs1`: 1.28%.
As for `CC1=C(C#N)C(=O)NC(=O)/C1=C\c1c(C)[nH]n(-c2ccc(Cl)cc2)c1=O`, the INHIBITION is reported as 11.5%.
Take `CN(C)c1cccc(C(=O)Nc2ccn(CCc3ccncc3)n2)c1`: the INHIBITION was found to be 40.7%.
Consider `CCOc1ccccc1C(CC(=O)Nc1ccncc1)NC(C)=O` (stereo not given), for which the INHIBITION came to 26.9%.
The same measure for `COCCN1C[C@@H](C)[C@@]2(COCCN(C(=O)c3cnc(C)cn3)C2)C1`: 8.57%.
Consider `Cc1cccc(CN(Cc2cccnc2)C2CC(C)(C)NC(C)(C)C2)n1`, for which the INHIBITION was 35.2%.
The same measure for `NC(=O)CCC1CCCN(Cc2cnc(N3CCCCC3)nc2)C1` (stereo not given): 67.8%.
Take `CC(C(=O)NCc1ccnc(N2CCCCCC2)c1)n1cccn1` (stereo not given): the INHIBITION is listed as -39.6%.
In the case of `Cn1ccnc1C(=O)N[C@@H]1CN(CC2CCOCC2)[C@@H]2CCCO[C@@H]21` it was 63.8%.
On to `CS(=O)(=O)c1cccc(C(=O)NCC2Cc3ccccc3O2)c1` (stereo not given), for which the INHIBITION is 9.06%.
The same measure for `CCN1CCOCC2(CCCN(C(=O)c3cccc(O)c3)C2)C1` (stereo not given): 26%.
The same measure for `NC(=O)N1CCC2(CC1)CC(=O)N(CC1CCCO1)c1ccccc12` (stereo not given): 54.3%.
Turning to `CC(=O)N(Cc1ncc(C)o1)C1CCN(CCc2cccs2)C1` (stereo not given), the INHIBITION turned out to be 12.7%.
Take `CC(=O)NCC(=O)N1CCOC(c2cccc(N)n2)C1` (stereo not given): the INHIBITION is -24.4%.
The same measure for `COc1ccc(CNC(=O)CCSCc2csc(C)n2)cn1`: -12.2%; for `NC(=O)c1c(SCCN2CCOCC2)sc2c(O)cc(=O)[nH]c12`: 20%; for `CN(C)c1cc(C(=O)NCc2cccnc2-n2cncn2)ccn1`: 83.7%.
In the case of `COc1cccc(CN2CCN(Cc3ccc4nonc4c3)CC2=O)c1`, the INHIBITION was 24.9%.
The same measure for `O=C(Cc1ccsc1)N1CCC(c2noc(-c3ccncc3)n2)CC1`: -0.902%; for `Cn1nc(C(=O)NC2CC(C)(C)NC(C)(C)C2)cc1NC(=O)C1CC1`: 21.8%; for `CC(C)NC(=O)C1CN(C(=O)CCc2ccccc2)CC12CCOCC2` (stereo not given): 20.9%.
For `NCCCC(=O)NCC1(O)CCCN(c2ccnc3cccnc23)C1` (stereo not given), the INHIBITION is 4.35%.
As to `CC(=O)N1CCC2(CCN(C(=O)c3cccc(C(F)(F)F)c3)CC2)C1`, the INHIBITION stood at 63.7%.
